# System: VDR:RXRa (NR concentration 270 nM, RXRa partner concentration 90 nM)
# Test: PBM binding z-score (relative to random genomic background probes); higher = stronger binding; sequences stand for … in GC…GCGATTGACAGCGTAGAATGAAGG
# Description: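 Protein-binding microarray (Agilent 4x180K custom design, double-stranded 60-nt probes: 5' GC cap, 34-nt variable region, 24-nt constant primer region; full probe sequence given). Purified or IVT nuclear receptor:RXRα heterodimers (3:1 NR:RXRα, mostly 270:90 nM) or homodimers were incubated for 1 h in PBS with 2% milk and no ligand, then detected with Alexa488 antibodies. Fluorescence from o1-orientation probes (~5 replicates averaged) was converted to z-scores against 500 random hg19 background probes. Variable regions are seed direct-repeat (DR0–DR5) sites, all their single-nucleotide variants and half-site ablations.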
row,Sequence,PBM binding z-score
1,GCTGCTAGGTCAGGTTGGTCAACTAACGGGTACG,0.9
2,CCGACTGGGGCAAAGGTCACCATACTCAGTACGA,4.7
3,TCTGCTAGGTCAGGTGGTCAGCTAACGAGCTGCC,0.132
4,CTATGTAGGTTAAGGGGGTCACTCAGTTTGAAAG,7.21
5,CAAACTAGGTCACGAAAGGTCAAAGTGGAATGAC,6.71
6,CATAGTTGGTCAAGGTCACACACGCTATAGGTAC,4.32
7,CGTCCAAGGTAAATGCTAGGTCAGTGAAAGCATT,0.355
8,TAGCCTAGGTCATGCGGGTCAGTATAGTGTCGGC,5.81
9,CCGAGTAGGTTACGACGGGGCATTCAGTGCGAAT,1.49
10,ATCGAAAGGTCGACGAGTTGAGTATACACCGTTT,6.08
11,TAGCCTAGGACATGCGGGCCAGTATAGTGTCGGC,-0.777
12,CGAACCAGGTCACCAGGACAGTGAAGAGGTTGGA,3.17
13,ATATGTAGGTGAGGGTCATTCAGAAAGTAGGGAA,3.42
14,TGAATGAGGTTAAAGGTCAGGGAACGTGGCGTCG,5.85
15,ATCGAAAGGTCGAGTTGAGTATAGAGAAAGGGAA,3.04
16,CCTACTGGGCCATGAAAGGTCATTGATTCAGTGA,3.82
17,GCTTACGGGTCAAAAGTTATAGCATGAATAGAAT,2.93
18,ATCGAAAGGTCGTGAGGTGTGTATACAGAAAGGC,4.55
19,TCTAGTTGGTCAAAGGTCTCACACTCGAAATGCG,1.42
20,CCTTACGGGTCTCTCCAGGTTATAGCATCGGAGT,0.117

row,Sequence,PBM binding z-score
1,ACTTGGAGGACAAAGGTCAGAGCTACGCCAGTGA,3.58
2,CGTCCAAGGTCAATGCTAGGCCAGTGAAAGCATT,3.78
3,GCATACGGGTCAAAGGTTATAGCATGAATAGAAT,5.37
4,ATATGTAGCTTAAGGGTCATTCAGGTTGGTTCGC,5.26
5,CGAACTAGGTCCTTGACAGGACAGTGAATAGTAA,-0.351
6,TCTACTTGGTCACGGAGGTCACACACGACGGGTA,5.85
7,TAGCCTAGGTCAGATCGGGCCAGTCTACGCTATA,0.668
8,TAGCCTAGGTCATTGGGCCAGTATAGTACGCATC,2.11
9,CCAAGTAGGTTACGAGGGGGCATTCAGTGCGAAT,5.54
10,TATACAGGATCAAAGGCCAGAGTACGAATGTCGA,0.61
11,CCTACTGGGCCACGAAAGGTGATTGATTCAGTGA,-0.281
12,TTACCAAGGTGACCTGAGGTCGTTGATCCAACTC,4.87
13,TCGAGTAGGTTACGGGTGCATTCAGGGATGAAGA,3.53
14,CCTCGGAGGACACCAGGAGGTCAGAGCTGCCAGA,1.99
15,CTATGTAGGTTAAGGGGGCCATTCAGTTTGAAAG,4.74
16,CCTACTGGGCCAAAAATGTCATTGATGCCGATAA,0.0323
17,ATCGAAAGGTCGACGAGGTGAGTATGCACCGTTT,5.27
18,AGAATGAGGTTATACGTAGGTCAGGGAAGAAAGT,3.34
19,TGGAGTAGGTTACGGGGGCATTCAGGGATGAAGA,4.24
20,CGAACTAGGTCAAAGGACAGTCAAAGGCGACGTA,1.69
